Sampled rows, rich in hits. Any-hit rate of the full collection: about 12%.
Pf growth 48h = Primary qHTS for delayed death inhibitors of the malarial parasite plastid, 48 hour incubation; P. falciparum luciferase growth in erythrocytes, 48 h; AID 504832, 2011; hit rate 5.9% among 310,000; Potency, µM (series often up to 28.7 µM), usual class: inhibitors
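Luciferase-expressing parasites in RBCs, 2% Hct / 0.1% parasitemia final; RPMI 1640 + 0.5% Albumax; 37 C, 5% CO2, one generation; luminescence read-out, lower signal = inhibition.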
HCV inh = qHTS Assay for Inhibitors of Hepatitis C Virus (HCV). Huh7.5.1 HCVcc-Cre infection, luciferase reporter, 44 h. Potency, µM (series often up to 41.8 µM), actives largely listed as inhibitors. hit rate 3.4% among 340,000
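Infectious HCVcc-Cre (~0.5 moi) was added to cells just after compound, with cells seeded 4 h earlier at 1,000 per well. Luciferase activity after 44 h culture reported infection; substrate was incubated 15 min at room temperature before reading.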
AMA1-RON2 inh = qHTS for Inhibitors of AMA1-RON; Towards Development of Antimalarial Drug Lead: Primary Screen; Plasmodium falciparum AMA1 (3D7) - RON2 peptide interaction; AlphaScreen AMA1-biotinylated RON2 peptide binding; Potency, µM (series often up to 58.2 µM), hits mostly inhibitors; hit rate 0.2% among 360,000; further: nearly all actives have a fitted effect of over 45% in size
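AMA1 (3D7) with his tag at 25 nM final met compounds first, then biotinylated RON2 peptide at 25 nM; detection used donor plus acceptor beads, 10 µg/mL apiece, read by AlphaScreen after 30 min at room temperature.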
Pf growth 96h = Primary qHTS for delayed death inhibitors of the malarial parasite plastid, 96 hour incubation | P. falciparum luciferase reporter growth, 96 h | Potency, µM (highest dose often 28.7 µM), actives largely listed as inhibitors | hit rate 6.9% among 320,000
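Two parasite generations (96 h, 37 C, 5% CO2) of compound exposure in infected erythrocytes (0.05% parasitemia, 2% hematocrit). Luciferase-reporter P. falciparum; decreased luminescence indicates inhibited growth, aimed at apicoplast-acting delayed death.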
NS1 inh = qHTS Assay for Inhibitors of Influenza NS1 Protein Function | Potency, µM (titrated, usually from 46.1 µM) | hit rate 0.4% among 270,000; calls by dose curve; further: actives are rising curves; nearly all actives have a fitted effect of over 50% in size
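A cell-based growth assay was used: compounds that relieve NS1-induced slow growth of budding yeast raise OD600. Assay medium was yeast nitrogen base with ammonium sulphate and -URA supplement, pH 6.0, with 2% galactose.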
SARS PLpro yeast = qHTS of Yeast-based Assay for SARS-CoV PLP; S. cerevisiae expressing SARS-CoV PLpro, growth rescue; Potency, µM (highest dose often 32.9 µM), most hits filed as activators; hit rate 0.19% among 330,000; calls by dose curve; further: nearly all actives have a fitted effect of over 55% in size
Each line names hits and unclear results; the compound was inactive in the other large screens. Unless noted, the call rests on the fitted dose curve; in most records, active means well fitted curve in the direction sought with a large enough effect; inconclusive means small, poorly fitted or top-dose-only effect, or another doubt; inactive means no such curve, though single readings can be large; an effect the other way counts as inactive or inconclusive.

CCc1cccc(CC)c1-n1c(SCC(=O)c2c(N)n(C)c(=O)n(C)c2=O)nnc1-c1cccnc1	none
CC(OC(=O)CCc1nc2ccccc2c(=O)[nH]1)C(=O)Nc1cccc(C(F)(F)F)c1 (stereo unspecified)	none (no result: Pf growth 48h, Pf growth 96h, NS1 inh)
COc1ccc(-c2[nH]ncc2[C@@H]2C[C@H]3CN(Cc4ccccc4C)C(=O)[C@]34CCCN24)cc1	Pf growth 48h 3.3µM, HCV inh inconclusive
COc1ccc(C(c2nnnn2Cc2cccs2)N2CCN(c3ccccc3F)CC2)cc1OC (stereo unspecified)	Pf growth 48h 2.3µM (no result: Pf growth 96h)
COc1ccc(OC)c(CN2C(=O)CN(S(C)(=O)=O)CC2(C)C(=O)Nc2c(C)cccc2C)c1 (stereo unspecified)	none (no result: Pf growth 48h, HCV inh, Pf growth 96h, NS1 inh, SARS PLpro yeast)
Cn1c(CCN2CCN(c3ccccn3)CC2)nc2cc(NC(=O)COc3ccc(Cl)cc3)ccc21	Pf growth 48h inconclusive, HCV inh 2.24µM, Pf growth 96h inconclusive
NS(=O)(=O)c1ccc(CCNS(=O)(=O)Cc2ccc(Cl)cc2)cc1	Pf growth 96h 13µM
COc1ccc(-c2cc(C(=O)N3CCCCCC3)c3ccccc3n2)cc1	Pf growth 48h 9.3µM, HCV inh inconclusive, Pf growth 96h 3.3µM (no result: NS1 inh)
Cc1ccc(OCCn2c(=O)n(C)c3ccccc32)cc1	HCV inh 11µM
O=C(N/N=C/c1ccc([N+](=O)[O-])s1)c1ccccc1Br	Pf growth 48h inconclusive, HCV inh 11µM, Pf growth 96h 1.7µM
COC(=O)c1ccccc1NC(=O)C1CCN(C(=O)c2ccc(OC)cc2)CC1	Pf growth 96h 11.7µM
COc1ccccc1NC(=O)c1cn(C)c(=O)c2cc(OC)c(OC)cc12	Pf growth 96h 8.28µM
Cc1nnc(SCC(=O)NNC(=O)c2ccc(Br)cc2)n1C	Pf growth 96h inconclusive
CCN(CC(=O)NCc1cccs1)C(=O)/C=C/c1ccc(OC)cc1OC	HCV inh 20µM (no result: NS1 inh, SARS PLpro yeast)
O=C(COC(=O)C12CC3CC(CC(Br)(C3)C1)C2)Nc1c(F)cccc1F	none (no result: Pf growth 48h, Pf growth 96h, NS1 inh)
COc1ccc2c(C)cc(SCC#N)nc2c1	HCV inh inconclusive
COc1ccc(OCC(=O)Nc2ccc3c(c2)nc(CCN2CCN(c4ccccn4)CC2)n3C)cc1	none (no result: Pf growth 48h, HCV inh, Pf growth 96h, NS1 inh, SARS PLpro yeast)
Cc1cc2cc(C(c3nnnn3C3CCCC3)N(Cc3cccnc3)Cc3ccco3)c(=O)[nH]c2cc1C (stereo unspecified)	Pf growth 96h 2.3µM (no result: Pf growth 48h)
CC(C)(C)NC[C@H](O)COc1cccc2c1C[C@@H](O)[C@@H](O)C2	Pf growth 96h inconclusive (no result: HCV inh, AMA1-RON2 inh, NS1 inh, SARS PLpro yeast)
CCCOc1ccc(-c2nc(C#N)c(N3CCN(CC)CC3)o2)cc1	Pf growth 48h inconclusive, Pf growth 96h 10.4µM
Cc1ccc(NC(=O)[C@@H]2CCCN2C(=O)c2cccs2)cc1S(=O)(=O)N1CCCCC1	Pf growth 48h inconclusive, HCV inh inconclusive, Pf growth 96h inconclusive (no result: NS1 inh)
O=C(N/N=C/c1ccc(F)cc1)c1cccc(NC(=O)c2ccc(F)cc2)c1	Pf growth 48h inconclusive, Pf growth 96h inconclusive
COCC1CCN(Cc2cn(Cc3ccccc3)nc2-c2cc3ccccc3o2)CC1	Pf growth 48h inconclusive
Cc1ccc(NC(=O)COC(=O)c2ccc(Cl)nc2)cc1S(=O)(=O)N1CCCCC1	Pf growth 48h inconclusive (no result: NS1 inh)
Cc1ccc(OCC(=O)NNC(=O)c2ccco2)c(C)c1	none
CCC(=O)N1CCN(c2ccc(NC(=O)COc3ccccc3Cl)cc2)CC1	HCV inh 11µM, Pf growth 96h 5.9µM (no result: Pf growth 48h)
CCCNc1nc2c(c(=O)n(C)c(=O)n2C)n1CCCc1ccccc1	Pf growth 48h inconclusive, HCV inh inconclusive, Pf growth 96h 1.47µM

Source: PubChem BioAssay
